Results filed as inconclusive are left out. Activity calls are given as the source filed them. Unless noted, calls follow the shape of the dose curve; as a rule, active = well fitted curve in the direction sought with a large enough effect; inconclusive = small, poorly fitted or top-dose-only effect, or another doubt; inactive = no such curve, though single readings can be large; an effect the other way counts as inactive or inconclusive.
Key:
[1] = qHTS profiling of the MIPE4 collection as inhibitors of Plasmodium falciparum (3D7) proliferation (AID 743344; call rule not given here;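 also: scaled between DMSO vehicle wells and 0.29 µM artemisinin as full inhibition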); conditions: P. falciparum 3D7 in erythrocytes, SYBR Green DNA fluorescence, 72 h; at 28.5 µM unless noted
Method in brief: (§1)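 Parasite DNA was quantified by SYBR Green I fluorescence (ex 485, em 535 nm) after overnight lysis in saponin/Triton buffer at room temperature. Cultures at 0.3% parasitemia and 2.5% hematocrit were first exposed to compound for 72 h at 37 C; signals were normalised to artemisinin (0.29 uM) and vehicle wells.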

[2] = qHTS profiling of the MIPE4 collection as inhibitors of Plasmodium falciparum (DD2) proliferation (AID 743345; call rule not given here); conditions: P. falciparum Dd2 in erythrocytes, SYBR Green DNA, 72 h; at 28.5 µM unless noted
Method in brief: as §1

[3] = qHTS profiling of the MIPE4 collection as inhibitors of Plasmodium falciparum (DD2) proliferation (Rep 2) (AID 743346; call rule not given here); conditions: P. falciparum Dd2 in erythrocytes, SYBR Green DNA, 72 h; at 28.5 µM unless noted
Method in brief: as §1

[4] = qHTS profiling of the MIPE4 collection as inhibitors of Plasmodium falciparum (HB3) proliferation (AID 743347; call rule not given here;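 also: plate controls were DMSO vehicle wells for no effect and artemisinin wells for full effect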); conditions: P. falciparum HB3 in erythrocytes, SYBR Green DNA, 72 h; at 28.5 µM unless noted
Method in brief: as §1

[5] = High-throughput drug toxicity screening in the BPDCN cell line Gen2.2 (AID 1224824; call rule not given here;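 also: cells exposed to compounds for 48 h before reading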); conditions: Gen2.2 BPDCN cells; at 45.8 µM (top of the series) unless noted
Method in brief: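 Seed 500 exponentially growing Gen2.2 cells/well; add compounds by pin tool; incubate 48 h, 37 °C, 5% CO2; add CellTiter-Glo, 15 min RT; read luminescence. % activity vs DMSO (100%) and bortezomib (0%).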

[6] = High-throughput drug toxicity screening in the BPDCN cell line Cal-1 (AID 1224825; call rule not given here); conditions: Cal-1 BPDCN cell viability, qHTS; at 45.8 µM (top of the series) unless noted
Method in brief: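 CellTiter-Glo luminescence after 48 h compound exposure; percent activity scaled with DMSO as 100% and bortezomib (9.2 uM final) as 0%. Cal-1 cells seeded at 500/well in RPMI, 10% FBS, no phenol red.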

[7] = qHTS assay for measurement of the activity of small molecule inhibitors on Zika virus induced Caspase-3 activity in human iPSC derived neural progenitor cells (hNPCs) (AID 1224857); also: % of control where 0% means no effect; nearly all actives have a fitted effect of over 65% in size
Method in brief: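 Zika virus (2 FFU/cell) infection of human iPSC-derived NPCs, 6 h, following 1 h compound preincubation. Read-out: Caspase-Glo 3/7 luminescence.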

[8] = qHTS assay for measurement of the activity of small molecule inhibitors on Zika virus induced Caspase-3 activity in human astrocytoma cells (AID 1224859);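 also: plate controls were ZIKV-infected untreated cells for no effect and uninfected cells for full effect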
Method in brief: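 Caspase activation in ZIKV-infected SNB-19 cells (2 FFU/cell, 6 h) measured by Caspase-Glo 3/7 luminescence after 30 min RT; compound pre-incubated 1 h; normalised to uninfected and infected controls.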

[9] = qHTS Screen of the MIPE 4.0 Collection Against Ewings Sarcoma (RDES) (AID 1259252); also: nearly all actives have a fitted effect of over 35% in size; also: potency is read from the fitted curve at half-maximal effect
Method in brief: (§2)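 Dose series incubated 48 h with cells in RPMI plus 5% FBS, glutamine and penicillin/streptomycin; cell viability then quantified via CellTiter-Glo.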

[10] = qHTS Screen of the MIPE 4.0 Collection Against Ewings Sarcoma (TC71) (AID 1259253); also: nearly all actives have a fitted effect of over 40% in size; also: potency is read from the fitted curve at half-maximal effect
Method in brief: as §2

[11] = qHTS Screen of the MIPE 4.0 Collection Against Ewings Sarcoma (EW8) (AID 1259255); also: nearly all actives have a fitted effect of over 35% in size; also: potency is read from the fitted curve at half-maximal effect;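 as to viability: 100% = DMSO-treated cells and 0% = medium-only wells without cells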
Method in brief: as §2

[12] = P-glycoprotein substrates identified in KB-3-1 adenocarcinoma cell line, qHTS therapeutic library screen (AID 1346986); also: nearly all actives have a fitted effect of over 60% in size;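 also: potency is read from the fitted curve at half-maximal effect; potency is for cytotoxicity meaning loss of cell viability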
Method in brief: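 In 1536-well format, 500 cells/well received pinned compound titrations and were incubated 72 h, 5% CO2. Viability was read by CellTiter-Glo; cytotoxic if AC50 < 10 uM and efficacy >50%.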

[13] = qHTS profiling for inhibitors of Plasmodium falciparum (HB3) proliferation (AID 743324); conditions: Plasmodium falciparum HB3 blood-stage proliferation; at 28.7 µM (top of the series) unless noted;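 also: 100% = DMSO vehicle wells and 0% = artemisinin-treated control wells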
Method in brief: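 SYBR Green fluorescence (485 ex/535 em) of lysed cultures, incubated overnight at room temperature in the dark, quantifies parasite DNA. Infected erythrocytes at 0.3% parasitemia and 2.5% hematocrit were exposed 72 h; values normalized to DMSO and 0.29 uM artemisinin controls.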

[14] = Identifying Small Molecule Inhibitors of Pancreatic Cancer Stem Cells (A2780, Spheroid) (AID 1259357); conditions: Potency: A2780 spheroid viability;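 also: spheroids pre-formed over 14 days in stem cell medium on hydrogel; compound exposure lasted 48 h before the ATP luminescence read; 100% = DMSO treated cells and 0% = wells without cells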
Method in brief: (§3)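 Endpoint: ATP-based luminescence, 48 h drug exposure. Bortezomib at 9.2 uM final as full-kill control; DMSO vehicle as negative control; activity normalized between vehicle and cell-free wells.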

[15] = Identifying Small Molecule Inhibitors of Pancreatic Cancer Stem Cells (SN12C, Adherent) (AID 1259358);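 also: cell survival measured after 48 h of compound exposure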
Method in brief: as §3

[16] = Identifying Small Molecule Inhibitors of Pancreatic Cancer Stem Cells (SN12C, Spheroid) (AID 1259360); conditions: Potency: SN12C spheroid viability;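 also: 100% = DMSO-treated cells and 0% = wells without cells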
Method in brief: as §3

[17] = Identifying Small Molecule Inhibitors of Pancreatic Cancer Stem Cells (A278, Adherent) (AID 1259361);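 also: viability read after 48 h compound exposure; nearly all actives have a fitted effect of over 35% in size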
Method in brief: as §3

[18] = qHTS assay to identify small molecule inhibitors of chordoma cells - UCH-2 (AID 1259356); also: % is scaled to controls: 0 for no effect and ±100 for the full control effect

SMILES	parasite growth, % of DMSO control [1] [%]	parasite growth remaining, % of DMSO control (lower = more inhibition) [2] [%]	parasite growth, % of control (lower = inhibition) [3] [%]	growth, % of control [4] [%]	cell viability, % of control (lower = more cytotoxic) [5] [%]	viability (% of control) [6] [%]	Potency [7]	Potency [8]	Potency [9]	Potency [10]	Potency [11]	Potency [12]	remaining proliferation (% of control), lower = more inhibition [13] [%]	Potency [14]	Potency [15]	Potency [16]	IC50 (viability decrease) [17]	outcome [18]
Cc1cnc(-c2cc(N3CCN(C(=O)CCS(C)(=O)=O)CC3)ncc2Cl)c(C)c1	58.6	93.9	110	76.4	120	64.7	inactive	inactive	inactive	inactive	inactive							
CC[C@H]1OC(=O)[C@H](C)[C@@H](O[C@H]2C[C@@](C)(OC)[C@@H](O)[C@H](C)O2)[C@H](C)[C@@H](O[C@@H]2O[C@H](C)C[C@H](N(C)C)[C@H]2O)[C@](C)(O)C[C@H](C)C(=NOCOCCOC)[C@H](C)[C@@H](O)[C@]1(C)O	53.1	62.4	47.3	82.6	129	113	inactive	inactive	inactive	inactive	inactive							
OC1CCC(Nc2ncc3nc(Nc4c(F)cc(F)cc4F)n([C@@H]4CCOC4)c3n2)CC1 (stereo partly drawn)	38.4	84.7	59.6	43.4	62.2	13.2	inactive	inactive	18.7 µM (active)	10.5 µM (active)	9.35 µM (active)							
Cc1ccccc1C(=O)c1ccc(Nc2ccc(Br)cc2N)cc1Cl	27.4	44.1		28.4	182	79.6	inactive	inactive	23.5 µM (active)	16.6 µM (active)	23.5 µM (active)	14.6 µM (active)						
CC(C)CN(C[C@H](O)[C@H](Cc1ccccc1)NC(=O)O[C@H]1CCOC1)S(=O)(=O)c1ccc(N)cc1	6.57	73.7		42.8	149	97.6	inactive	inactive	16.6 µM (active)	18.7 µM (active)	18.7 µM (active)	inactive						
C[C@H]1[C@H](O)O[C@@H]2O[C@@]3(C)CC[C@@H]4[C@H](C)CC[C@@H]1[C@@]24OO3	18.9	7.23	13.8		15.8	7.2	inactive	inactive	3.32 µM (active)	1.48 µM (active)	1.66 µM (active)							
CC1(C)[C@H]2CC[C@]3(C)[C@@H](C(=O)C=C4[C@@H]5C[C@@](C)(C(=O)O)CC[C@]5(C)CC[C@]43C)[C@@]2(C)CC[C@@H]1O	93.2	98.1	84.9	87.6	139	111	inactive	inactive	inactive	inactive	inactive							
COc1cccc(OC)c1-c1cc(C(=O)NC2(C(=O)O)C3CC4CC(C3)CC2C4)nn1-c1ccnc2cc(Cl)ccc12 (stereo not drawn)	31.4	33.7	29.8	7.09	119	128	inactive	inactive	inactive	inactive	inactive	inactive	47.3	inactive	inactive	inactive	20.9 µM (active)	
Nc1ncnc2c1ncn2[C@@H]1O[C@H](CO)[C@@H](O)[C@@H]1O	6.49	98	6.61	6.56	108	18.3	inactive	inactive	16.6 µM (active)	6.62 µM (active)	5.26 µM (active)	inactive						
NC(N)=Nc1nc(CSCCC(N)=NS(N)(=O)=O)cs1	74.6	98.2	84.9	92.7	171	50.4	inactive	inactive	11.8 µM (active)	18.7 µM (active)	inactive							
CC(C)CN(C[C@@H](O)[C@H](Cc1ccccc1)NC(=O)O[C@H]1CO[C@H]2OCC[C@H]21)S(=O)(=O)c1ccc(N)cc1	42.7	19.4		8.15	118	117	inactive	inactive	2.09 µM (active)	3.72 µM (active)	1.32 µM (active)	inactive						inactive
CN(CC=CC#CC(C)(C)C)Cc1cccc2ccccc12	15	79.2	14.9	14.6	194	115	inactive	inactive	inactive	inactive	inactive							
CC(NCCc1ccc(O)cc1)C(O)c1ccc(O)cc1 (stereo not drawn)	85	102	73.8	96.6	91	107	inactive	inactive	inactive	inactive	inactive							
COc1cc(F)c(C(C)C)cc1-c1ccc(C(F)(F)F)cc1CN1C(=O)O[C@H](c2cc(C(F)(F)F)cc(C(F)(F)F)c2)[C@@H]1C	6.82	9.07	31.9	9.46	115	33.1	inactive	inactive	inactive	16.6 µM (active)	inactive							
COc1cc(CNC(=O)CCCCC=CC(C)C)ccc1O					145	27.5	inactive	inactive	5.9 µM (active)	16.6 µM (active)	6.62 µM (active)							
